About 2,100 (0.53%) of roughly 400,000 compounds were called active. Roughly 14% stayed inconclusive and do not appear here. How the calls were made is not given here. Only a selection was taken, and actives are over-represented in it overall.
target: Ataxin-2 (Homo sapiens) (UniProt Q99700); experiment: qHTS for Inhibitors of ATXN expression.; format: functional
Sequence (Q99700 whole entry): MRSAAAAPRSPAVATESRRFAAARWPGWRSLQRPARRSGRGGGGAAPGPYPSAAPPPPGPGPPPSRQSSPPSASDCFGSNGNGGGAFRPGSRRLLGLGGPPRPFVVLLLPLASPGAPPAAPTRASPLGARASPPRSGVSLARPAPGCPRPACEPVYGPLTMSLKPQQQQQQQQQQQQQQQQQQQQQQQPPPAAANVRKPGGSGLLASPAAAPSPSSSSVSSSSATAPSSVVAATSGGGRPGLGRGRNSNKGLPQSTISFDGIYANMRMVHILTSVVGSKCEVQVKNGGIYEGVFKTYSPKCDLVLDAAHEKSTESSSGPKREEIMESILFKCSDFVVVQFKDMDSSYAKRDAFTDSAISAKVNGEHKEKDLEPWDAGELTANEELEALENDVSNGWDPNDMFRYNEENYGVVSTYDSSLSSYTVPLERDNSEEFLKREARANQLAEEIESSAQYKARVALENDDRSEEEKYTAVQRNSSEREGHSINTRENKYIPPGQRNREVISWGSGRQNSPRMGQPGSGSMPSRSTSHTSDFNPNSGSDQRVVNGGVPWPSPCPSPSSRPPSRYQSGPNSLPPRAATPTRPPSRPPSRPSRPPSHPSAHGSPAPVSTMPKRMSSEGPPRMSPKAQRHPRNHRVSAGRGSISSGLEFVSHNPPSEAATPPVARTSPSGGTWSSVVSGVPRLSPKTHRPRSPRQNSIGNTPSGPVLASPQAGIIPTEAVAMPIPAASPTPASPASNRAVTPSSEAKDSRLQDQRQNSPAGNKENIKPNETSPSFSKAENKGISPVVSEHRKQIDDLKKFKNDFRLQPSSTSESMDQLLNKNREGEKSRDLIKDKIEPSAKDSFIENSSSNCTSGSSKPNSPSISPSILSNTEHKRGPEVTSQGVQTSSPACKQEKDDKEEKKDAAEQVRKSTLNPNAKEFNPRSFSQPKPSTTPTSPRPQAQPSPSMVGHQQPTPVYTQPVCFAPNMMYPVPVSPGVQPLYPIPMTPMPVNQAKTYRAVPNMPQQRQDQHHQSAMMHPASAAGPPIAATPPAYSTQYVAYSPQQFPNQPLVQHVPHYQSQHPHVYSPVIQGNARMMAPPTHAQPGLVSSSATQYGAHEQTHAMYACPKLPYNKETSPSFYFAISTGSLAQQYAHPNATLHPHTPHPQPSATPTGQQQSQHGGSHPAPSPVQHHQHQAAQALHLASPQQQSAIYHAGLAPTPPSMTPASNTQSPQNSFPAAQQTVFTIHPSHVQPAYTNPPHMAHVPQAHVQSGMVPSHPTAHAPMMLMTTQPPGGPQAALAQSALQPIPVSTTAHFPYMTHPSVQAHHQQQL

SMILES	Potency
Cc1ccc2nc(-c3ccco3)c(CC3CCCCC3)n2c1	22.4 µM (active)
N#Cc1cc2c(nc1SCC(=O)Nc1nccs1)CCCCC2	inactive
Cc1ccc(Cc2cnc(NC(=O)/C(C#N)=C/c3ccc(-c4ccc([N+](=O)[O-])cc4)o3)s2)cc1	22.4 µM (active)
O=[N+]([O-])c1cc([N+](=O)[O-])c2[nH]nc(-c3ccccc3)c2c1	inactive
O=C(c1ccc(Cl)cc1)C1CCN(C(=O)c2ccccc2F)CC1	inactive
N#Cc1cc2c(=O)n3ccccc3nc2n(-c2ccccc2Cl)c1=O	inactive
CCOc1ccc(-n2cc(C(=O)c3cc(Cl)ccc3O)cc(C#N)c2=O)cc1	inactive
COc1ccc(/C=C/C(=O)N(C)c2ccccc2C(=O)O)cc1	inactive
CN1CCc2c(sc3c2C(=O)NC(c2ccc(-c4ccc(Cl)cc4)o2)N3)C1 (stereo unspecified)	inactive
O=C(COC(=O)C1=Cc2ccccc2OC1)NCc1ccco1	inactive
NNC(=O)C1CC1(c1ccccc1)c1ccccc1 (stereo unspecified)	inactive
CCOc1ccccc1N(CC(=O)NCCSc1ccccn1)S(=O)(=O)c1ccccc1	inactive
COc1cc(C(=O)NN=C(S)Nc2ccc(S(N)(=O)=O)cc2)cc(OC)c1OC	inactive
CN(C)/C=N/C(=S)Nc1ccc(Cl)cc1	inactive
COc1cc(/C=C(\C#N)c2nc3ccccc3[nH]2)ccc1OCc1ccccc1F	inactive
N#Cc1ccc(C(=O)CSc2nnc(-c3ccc(C(F)(F)F)cn3)s2)cc1	inactive
COc1ccc(C2C=C(c3ccccc3)Nc3nc(NS(=O)(=O)c4ccccc4)nn32)cc1 (stereo unspecified)	inactive
N#Cc1c(N)n(-c2cccc(Cl)c2)c2nc3ccccc3nc12	inactive
CCN(C(=O)COC(=O)c1cccc(S(=O)(=O)N(C)C)c1)c1c(N)n(Cc2ccccc2)c(=O)[nH]c1=O	inactive
CCOC(=O)C1=CN(CC2CCCO2)C=C(C(=O)OCC)C1c1ccccc1C(F)(F)F (stereo unspecified)	inactive
COc1ccc(CCn2c(=S)[nH]c3cc(C(=O)NCc4ccco4)ccc3c2=O)cc1OC	28.2 µM (active)
CN(/N=C/c1ccc(Br)o1)C1=NS(=O)(=O)c2ccccc21	inactive

SMILES	Potency
CCOC(=O)c1cccc(Nc2nc(C(=O)OCC)nc3ccccc23)c1	39.8 µM (active)
COCCCNC(=O)c1ccc2c3c(onc13)-c1ccccc1C2=O	29.9 µM (active)
CC(C)(C)OC(=O)N[C@@H](Cc1ccccc1)c1nnc(S(=O)(=O)Cc2cccc(F)c2)o1	31.6 µM (active)
Cc1ccc(Cn2c(=O)c3ccccc3n3nc(C)cc23)cc1	inactive
O=C1OCCN1C(=O)[C@H]1[C@H](c2ccc(Cl)cc2)C(c2cccc(Cl)c2)=NN1c1ccc(Br)cc1	inactive
Nc1ccc2c3c(cccc13)C(=O)N(c1ccccc1)C2=O	inactive
CCCCCc1c(-c2cccc(OC)c2)ncn1CCc1ccccc1OC	31.6 µM (active)
CNc1ccc(Br)cc(C(=O)/C=C/c2cccc(OC)c2)c1=O	28.2 µM (active)
Cc1ccc(-c2[nH]ncc2/C=N/n2c(COc3ccccc3)nc3ccccc3c2=O)cc1	39.8 µM (active)
CC(c1ccccc1)N(C)C(=O)CN1CCN(S(=O)(=O)c2ccc3c(c2)OCCCO3)CC1 (stereo unspecified)	inactive
CC(C)c1cc(=O)oc2c3c4c(cc12)CCCN4CCC3	inactive
Cc1cc(N/N=C/c2ccc([N+](=O)[O-])o2)nc2ccccc12	inactive
CN1C/C(=C/c2ccccc2[N+](=O)[O-])C(=O)/C(=C\c2ccccc2[N+](=O)[O-])C1	2.99 µM (active)
CCOc1ccc(NC(S)=Nc2cccnc2)cc1	inactive
CCN(CC)Cc1cc(O)c(CN(CC)CC)cc1O	inactive
O=C(CCCCCn1c(=S)[nH]c2ccc(N3CCOCC3)cc2c1=O)NCCc1ccccc1	inactive
C=CC[C@@H](Cc1ccc(F)cc1)C(=O)OC[C@H]1CCCN1C(=O)[C@H](CC=C)CC(=O)N(CCO)Cc1ccccc1	35.5 µM (active)
O=C1CC2C(=O)NCCN2C(NC(=O)c2ccc(Cl)cc2)=N1 (stereo unspecified)	inactive
O=C(COC(=O)/C=C/c1ccccc1)NCCC1=CCCCC1	inactive
COc1ccc(OC)c(/C=C/C(=O)N(C)CC(=O)Nc2cc(C)ccc2C)c1	inactive
COc1ccc(-c2nc3ccc(C(=O)NCC(OC)OC)cc3nc2-c2ccc(OC)cc2)cc1	inactive
C=CC[C@H](CC(=O)N(CCO)Cc1ccccc1)C(=O)N[C@@H](COC(=O)[C@@H](CC=C)Cc1ccc(F)cc1)Cc1ccccc1	28.2 µM (active)

SMILES	Potency
O=C(NCc1ccco1)c1cccc2c1C(=O)c1ccc(N3CCC(Cc4ccccc4)CC3)cc1S2(=O)=O	inactive
Cc1ccc(NC(=O)CSC(C)C(=O)OCc2cc(=O)oc3cc(O)ccc23)cc1 (stereo unspecified)	inactive
COc1ccc([C@H]2C[C@@H](O)[C@H](n3cc(COC(=O)c4ccccc4)nn3)CN2CC2CCCCC2)cc1	28.2 µM (active)
O=C1NC[C@@H](Cc2cccc3ccccc23)N(CCc2cc(C(F)(F)F)cc(C(F)(F)F)c2)C1=O	31.6 µM (active)
Cc1cc(Cl)ccc1C(=O)C1CCCN(C(=O)/C=C/c2cnn(C)c2)C1 (stereo unspecified)	inactive
Cc1ccc(C(=O)OCC(=O)Nc2nc(-c3ccccc3)cs2)cc1NC(=O)c1ccco1	inactive
Cc1nc2sc(C(=O)OC(C)C)c(N)c2c(C)c1C	inactive
CCCc1cc(=O)oc2cc(OCC(=O)NCCN3CCOCC3)c(Cl)cc12	inactive
COc1cccc(S(=O)(=O)N(C)C[C@@H]2OCc3cnnn3CCCC(=O)N([C@@H](C)CO)C[C@H]2C)c1	inactive
CCOC(=O)c1sc2nc(C)cc(-c3ccccc3)c2c1N	inactive
CC(C)=CCc1c(-c2ccc(O)cc2O)oc2cc3c(c(O)c2c1=O)C=CC(C)(C)O3	39.8 µM (active)
CCN1C(=O)c2cccc3c(Cl)ccc(c23)C1=O	inactive
O=c1ccc2cc3c4c(c2o1)CCCN4CCC3	inactive
O=S(=O)([N-]c1nc2ccccc2nc1-[n+]1ccn(Cc2ccccc2)c1)c1ccccc1	inactive
O=C(O)c1ccc(NC2=C/C(=N/S(=O)(=O)c3ccccc3)c3ccccc3C2=O)cc1	39.8 µM (active)
COc1ccc(CCn2c(=S)[nH]c3cc(C(=O)N4CCOCC4)ccc3c2=O)cc1OC	inactive
O=C(Nc1cccc(OC(F)(F)F)c1)C1Cc2c(-c3ccc4c(c3)OCO4)ccnc2O1 (stereo unspecified)	39.8 µM (active)
Cc1ccc(S(=O)(=O)N2CCN(C(=O)c3ccccn3)CC2)cc1	inactive
COc1cccc2c1C(=O)c1c(O)c3c(c(O)c1C2=O)C[C@](O)(C(=O)CO)C[C@H]3O[C@@H]1C[C@H](N)[C@H](O)[C@H](C)O1	0.794 µM (active)
CN(C)C(CNc1ccc(S(C)(=O)=O)cc1[N+](=O)[O-])c1ccccc1 (stereo unspecified)	inactive
Nc1cc([N+](=O)[O-])ccc1Nc1ccc(O)cc1	44.7 µM (active)
Fc1ccc(-c2nc3cnccn3c2NC2CCCC2)cc1	inactive
